The text below walks through data of paper PMC7862700, “An all-to-all approach to the identification of sequence-specific readers for epigenetic DNA modifications on cytosine”.

Holding throughout (assay): DAPPL (digital affinity profiling via proximity ligation, sequencing); 10 mM Tris-HCl pH 7.5, 50 mM NaCl, 1 mM DTT, 4% glycerol, room temperature, 30 min; GST-TFs on glutathione beads, 16-mer random dsDNA library, 0.1% formaldehyde crosslink after washing; high values mean tight binding
What all share (settings): protein: recombinant; tags: N-terminal GST; dsDNA, one strand shown

One experiment has as its target T1, GABPA (Homo sapiens, UniProt Q06546 1-454).
T1 sequence: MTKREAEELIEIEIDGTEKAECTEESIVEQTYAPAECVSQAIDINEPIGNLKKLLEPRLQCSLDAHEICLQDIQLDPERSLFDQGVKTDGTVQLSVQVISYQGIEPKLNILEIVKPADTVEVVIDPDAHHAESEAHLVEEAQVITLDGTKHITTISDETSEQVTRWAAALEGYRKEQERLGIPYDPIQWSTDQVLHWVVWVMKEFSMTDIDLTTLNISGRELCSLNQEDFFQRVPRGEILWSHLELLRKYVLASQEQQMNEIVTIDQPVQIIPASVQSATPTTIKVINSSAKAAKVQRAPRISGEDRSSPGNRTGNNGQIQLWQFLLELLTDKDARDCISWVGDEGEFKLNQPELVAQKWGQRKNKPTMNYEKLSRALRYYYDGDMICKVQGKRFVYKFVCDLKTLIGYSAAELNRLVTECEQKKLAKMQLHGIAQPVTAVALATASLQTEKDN
Put shortly: (§1)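 In yeast, human transcription factors were expressed with a GST fusion, then pulled down on glutathione beads and given DNA barcodes. Pooled with a tag-only sample, they were exposed to 200 nmole of a 16-mer random double-stranded DNA library (Tris/NaCl/DTT/glycerol buffer, room temperature, 30 min), washed, crosslinked with 0.1% formaldehyde, proximity-ligated using BsaI/T4 ligase for 1 h at 37 °C, PCR-amplified and read on an Illumina NextSeq500. Each hexamer's frequency of reads for a factor, divided by the matching frequency for the tag-only sample, gives the binding signal.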

The target of another experiment is T2, ETV3L (Homo sapiens, UniProt Q6ZN32 1-361).
T2 sequence: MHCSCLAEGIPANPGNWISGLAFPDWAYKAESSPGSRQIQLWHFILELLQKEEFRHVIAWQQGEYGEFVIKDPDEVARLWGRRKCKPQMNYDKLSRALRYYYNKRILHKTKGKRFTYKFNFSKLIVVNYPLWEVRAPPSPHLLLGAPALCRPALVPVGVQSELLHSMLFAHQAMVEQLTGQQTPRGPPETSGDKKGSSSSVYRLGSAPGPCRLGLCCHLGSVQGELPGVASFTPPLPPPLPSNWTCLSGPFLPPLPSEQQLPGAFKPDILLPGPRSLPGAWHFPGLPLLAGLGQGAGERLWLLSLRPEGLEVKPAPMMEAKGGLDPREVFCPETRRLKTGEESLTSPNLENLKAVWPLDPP
Put shortly: as §1

The target in another experiment is T3, ERF (Homo sapiens, UniProt P50548 1-548).
T3 sequence: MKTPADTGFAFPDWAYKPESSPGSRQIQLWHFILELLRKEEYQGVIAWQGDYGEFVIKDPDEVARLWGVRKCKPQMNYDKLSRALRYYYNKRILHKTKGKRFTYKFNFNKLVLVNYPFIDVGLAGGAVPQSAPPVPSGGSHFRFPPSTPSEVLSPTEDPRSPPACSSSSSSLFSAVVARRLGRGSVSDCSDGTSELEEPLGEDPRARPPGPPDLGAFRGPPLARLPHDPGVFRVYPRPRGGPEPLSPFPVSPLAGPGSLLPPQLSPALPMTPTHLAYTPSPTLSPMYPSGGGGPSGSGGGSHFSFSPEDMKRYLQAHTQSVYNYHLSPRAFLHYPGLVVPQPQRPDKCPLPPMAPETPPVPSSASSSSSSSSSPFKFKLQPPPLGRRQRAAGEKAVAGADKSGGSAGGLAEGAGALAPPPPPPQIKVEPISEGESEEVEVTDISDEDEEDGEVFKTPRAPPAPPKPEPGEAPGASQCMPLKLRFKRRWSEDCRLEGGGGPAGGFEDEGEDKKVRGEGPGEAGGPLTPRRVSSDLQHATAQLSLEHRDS
Put shortly: as §1

For the next experiment, the target named is T4, ETV3 (Homo sapiens, UniProt P41162-2 1-143).
T4 sequence: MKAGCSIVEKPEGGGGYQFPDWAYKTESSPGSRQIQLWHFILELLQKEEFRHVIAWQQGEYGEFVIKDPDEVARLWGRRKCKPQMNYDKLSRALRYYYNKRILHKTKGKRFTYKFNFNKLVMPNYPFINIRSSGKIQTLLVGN
Put shortly: as §1

The next experiment addresses SPIB (Homo sapiens, UniProt Q01892 1-262). Put shortly: as §1
The target of the next experiment is T5, FEV (Homo sapiens, UniProt Q99581 1-238).
T5 sequence: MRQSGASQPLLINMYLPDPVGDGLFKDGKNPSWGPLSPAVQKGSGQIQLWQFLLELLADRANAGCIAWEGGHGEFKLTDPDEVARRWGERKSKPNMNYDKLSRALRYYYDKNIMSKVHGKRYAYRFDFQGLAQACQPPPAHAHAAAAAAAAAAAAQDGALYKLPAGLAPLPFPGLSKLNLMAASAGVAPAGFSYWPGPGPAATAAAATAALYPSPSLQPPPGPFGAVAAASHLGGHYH
The method in brief:
as §1

A further experiment has as its target ETV1 (Homo sapiens, UniProt P50549 1-477). Put shortly:
as §1

The next experiment concerns the target T6, SPDEF (Homo sapiens, UniProt O95238 1-335).
T6 sequence: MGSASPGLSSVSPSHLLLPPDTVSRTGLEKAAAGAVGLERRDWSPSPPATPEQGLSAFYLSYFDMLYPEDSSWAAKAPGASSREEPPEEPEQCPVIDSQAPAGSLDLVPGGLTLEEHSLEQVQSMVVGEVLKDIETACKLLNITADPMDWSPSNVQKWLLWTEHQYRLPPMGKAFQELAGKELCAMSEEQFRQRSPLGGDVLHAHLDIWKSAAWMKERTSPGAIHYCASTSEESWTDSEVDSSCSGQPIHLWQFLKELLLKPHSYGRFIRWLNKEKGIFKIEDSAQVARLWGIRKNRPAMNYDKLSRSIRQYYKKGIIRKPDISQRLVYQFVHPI
Put shortly: as §1

The target in another experiment is T7, ELF5 (Homo sapiens, UniProt Q9UKW6-2 1-255).
T7 sequence: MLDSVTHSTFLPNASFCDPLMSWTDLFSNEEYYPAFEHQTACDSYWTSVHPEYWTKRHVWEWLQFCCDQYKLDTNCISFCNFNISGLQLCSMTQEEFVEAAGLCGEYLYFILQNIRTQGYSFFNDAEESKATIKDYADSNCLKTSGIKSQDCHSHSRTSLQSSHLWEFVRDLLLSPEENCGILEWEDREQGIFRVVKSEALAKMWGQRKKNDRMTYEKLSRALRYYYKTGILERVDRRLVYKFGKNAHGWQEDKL
Put shortly:
as §1

The target in another experiment is T8, ETV7 (Homo sapiens, UniProt Q9Y603 1-341).
T8 sequence: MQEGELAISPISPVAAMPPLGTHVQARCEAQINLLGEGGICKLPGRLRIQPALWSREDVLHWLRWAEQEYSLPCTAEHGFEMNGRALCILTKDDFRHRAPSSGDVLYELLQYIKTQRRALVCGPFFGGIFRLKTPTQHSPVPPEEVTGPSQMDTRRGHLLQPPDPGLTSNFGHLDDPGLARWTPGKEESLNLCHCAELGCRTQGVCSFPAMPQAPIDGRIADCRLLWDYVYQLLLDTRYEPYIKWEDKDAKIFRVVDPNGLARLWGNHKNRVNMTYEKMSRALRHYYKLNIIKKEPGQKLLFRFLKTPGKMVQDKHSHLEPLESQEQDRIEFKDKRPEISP
The method in brief:
as §1

The next experiment deals with T9, ERG (Homo sapiens, UniProt P11308 1-479).
T9 sequence: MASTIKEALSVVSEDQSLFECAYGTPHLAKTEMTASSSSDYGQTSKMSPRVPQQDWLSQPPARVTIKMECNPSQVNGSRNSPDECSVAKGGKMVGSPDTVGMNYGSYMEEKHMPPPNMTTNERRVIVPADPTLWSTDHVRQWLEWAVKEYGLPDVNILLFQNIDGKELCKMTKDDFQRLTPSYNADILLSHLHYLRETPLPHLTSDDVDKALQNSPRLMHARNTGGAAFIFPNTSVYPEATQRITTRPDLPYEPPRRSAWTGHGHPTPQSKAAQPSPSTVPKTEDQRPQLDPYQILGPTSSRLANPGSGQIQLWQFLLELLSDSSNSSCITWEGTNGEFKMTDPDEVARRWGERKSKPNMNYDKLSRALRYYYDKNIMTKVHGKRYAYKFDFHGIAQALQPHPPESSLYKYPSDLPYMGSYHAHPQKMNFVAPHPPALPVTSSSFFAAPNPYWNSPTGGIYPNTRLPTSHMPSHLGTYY
Put shortly:
as §1

Another experiment concerns the target SPI1 (Homo sapiens, UniProt P17947 1-270). Put shortly:
as §1

The next experiment concerns the target T10, ETS2 (Homo sapiens, UniProt P15036 1-469).
T10 sequence: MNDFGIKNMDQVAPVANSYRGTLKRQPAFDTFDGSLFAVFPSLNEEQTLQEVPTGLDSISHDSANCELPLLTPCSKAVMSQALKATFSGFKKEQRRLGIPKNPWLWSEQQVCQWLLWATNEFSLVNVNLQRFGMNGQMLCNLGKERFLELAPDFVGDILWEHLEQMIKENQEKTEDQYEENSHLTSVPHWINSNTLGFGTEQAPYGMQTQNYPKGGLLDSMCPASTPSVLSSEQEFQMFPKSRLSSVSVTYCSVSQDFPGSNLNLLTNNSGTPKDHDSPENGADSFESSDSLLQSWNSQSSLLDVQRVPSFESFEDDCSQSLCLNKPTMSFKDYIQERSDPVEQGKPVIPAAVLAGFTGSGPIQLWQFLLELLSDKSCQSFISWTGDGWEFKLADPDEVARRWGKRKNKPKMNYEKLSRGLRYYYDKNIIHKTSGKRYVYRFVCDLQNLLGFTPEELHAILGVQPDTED
Put shortly: as §1

A further experiment has as its target T11, EHF (Homo sapiens, UniProt Q9NZC4 1-300).
T11 sequence: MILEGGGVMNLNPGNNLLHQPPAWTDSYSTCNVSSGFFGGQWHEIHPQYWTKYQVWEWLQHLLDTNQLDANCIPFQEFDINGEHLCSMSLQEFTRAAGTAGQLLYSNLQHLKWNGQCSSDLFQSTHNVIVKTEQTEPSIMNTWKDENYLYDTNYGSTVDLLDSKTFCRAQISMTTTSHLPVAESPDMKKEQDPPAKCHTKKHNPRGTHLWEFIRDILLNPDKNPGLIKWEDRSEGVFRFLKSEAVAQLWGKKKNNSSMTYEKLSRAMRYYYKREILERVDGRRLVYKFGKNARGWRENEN
The method in brief: as §1

The target in the next experiment is T12, ELK3 (Homo sapiens, UniProt P41970 1-407).
T12 sequence: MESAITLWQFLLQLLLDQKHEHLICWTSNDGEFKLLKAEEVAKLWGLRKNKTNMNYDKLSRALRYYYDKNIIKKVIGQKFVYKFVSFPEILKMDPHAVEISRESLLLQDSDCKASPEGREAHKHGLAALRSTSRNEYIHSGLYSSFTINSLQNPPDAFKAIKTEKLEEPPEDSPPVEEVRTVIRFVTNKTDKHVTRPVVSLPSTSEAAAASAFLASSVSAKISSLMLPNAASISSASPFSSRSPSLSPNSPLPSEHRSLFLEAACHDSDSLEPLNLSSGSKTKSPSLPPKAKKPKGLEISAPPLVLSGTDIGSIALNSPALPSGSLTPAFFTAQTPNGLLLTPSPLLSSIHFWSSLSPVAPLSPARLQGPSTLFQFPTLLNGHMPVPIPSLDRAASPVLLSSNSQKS
The method in brief: as §1

Sequence of SPIB (Q01892 whole entry): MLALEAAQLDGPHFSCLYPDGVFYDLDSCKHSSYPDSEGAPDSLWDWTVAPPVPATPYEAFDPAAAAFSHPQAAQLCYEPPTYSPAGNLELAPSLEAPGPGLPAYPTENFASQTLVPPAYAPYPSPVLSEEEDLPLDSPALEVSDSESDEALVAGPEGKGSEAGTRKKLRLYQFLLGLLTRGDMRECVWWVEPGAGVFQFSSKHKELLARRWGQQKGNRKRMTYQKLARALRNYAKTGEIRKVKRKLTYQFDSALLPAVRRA
Sequence of ETV1 (P50549 whole entry): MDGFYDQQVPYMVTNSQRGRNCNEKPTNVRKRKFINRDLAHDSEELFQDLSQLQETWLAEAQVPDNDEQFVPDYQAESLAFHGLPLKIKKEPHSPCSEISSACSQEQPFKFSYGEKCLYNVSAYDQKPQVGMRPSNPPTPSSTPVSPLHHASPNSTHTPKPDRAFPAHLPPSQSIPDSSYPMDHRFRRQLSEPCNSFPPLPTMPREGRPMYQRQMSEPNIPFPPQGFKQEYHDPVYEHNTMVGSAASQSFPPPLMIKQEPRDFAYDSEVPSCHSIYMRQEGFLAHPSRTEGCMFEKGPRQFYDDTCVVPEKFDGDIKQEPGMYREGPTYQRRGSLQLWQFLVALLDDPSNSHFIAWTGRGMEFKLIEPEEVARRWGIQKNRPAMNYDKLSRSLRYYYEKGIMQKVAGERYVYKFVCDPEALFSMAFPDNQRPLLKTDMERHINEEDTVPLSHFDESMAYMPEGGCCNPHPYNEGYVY

For TCGCCA, the binding signal in the experiment with GABPA is 1 fold enrichment (6-mer frequency, TF over GST control); with ETV3L, 1.01 fold enrichment (6-mer frequency, TF over GST control).

For TTGGAC, the binding signal with ERF was 1.02 fold enrichment (6-mer frequency, TF over GST control); with ETV3, 1.01 fold enrichment (6-mer frequency, TF over GST control).

On to CGGTAC, for which the binding signal in the experiment with SPIB was 1.06 fold enrichment (6-mer frequency, TF over GST control); in the experiment with FEV, 1.05 fold enrichment (6-mer frequency, TF over GST control); with ETV1, 1.01 fold enrichment (6-mer frequency, TF over GST control); with SPDEF, 1.07 fold enrichment (6-mer frequency, TF over GST control); with ELF5, 1.02 fold enrichment (6-mer frequency, TF over GST control).

Take TGTAGT: the binding signal with SPDEF is 1.03 fold enrichment (6-mer frequency, TF over GST control).

Take CGCGGT: in the experiment with ETV1, the binding signal was 1.03 fold enrichment (6-mer frequency, TF over GST control).

Turning to GACGAA, in the experiment with ERF, the binding signal was 1.01 fold enrichment (6-mer frequency, TF over GST control).

For GACAAA, the binding signal with ERF is 1.06 fold enrichment (6-mer frequency, TF over GST control); with ETV7, 1.1 fold enrichment (6-mer frequency, TF over GST control).

For GCAACG, the binding signal is 1.03 fold enrichment (6-mer frequency, TF over GST control) with GABPA; 1 fold enrichment (6-mer frequency, TF over GST control) with ERG; 1.01 fold enrichment (6-mer frequency, TF over GST control) in the experiment with ERF.

Consider AGTTCA, for which the binding signal with SPI1 was 1.01 fold enrichment (6-mer frequency, TF over GST control); in the experiment with ETV3L, 1.04 fold enrichment (6-mer frequency, TF over GST control); with ETS2, 1 fold enrichment (6-mer frequency, TF over GST control).

Turning to AGCACC, the binding signal in the experiment with ERF was 1.03 fold enrichment (6-mer frequency, TF over GST control); with ETV3L it was 1.04 fold enrichment (6-mer frequency, TF over GST control).

Consider CGGTAA, for which the binding signal was 1.01 fold enrichment (6-mer frequency, TF over GST control) with EHF and 1.05 fold enrichment (6-mer frequency, TF over GST control) in the experiment with ELF5.

ATAGAG: the binding signal with ERF was 1.01 fold enrichment (6-mer frequency, TF over GST control).

With AGCGCA, the binding signal in the experiment with ETV3L was 1.01 fold enrichment (6-mer frequency, TF over GST control).

Take AAGACA: the binding signal with ERG is 1 fold enrichment (6-mer frequency, TF over GST control); with SPIB it was 1.02 fold enrichment (6-mer frequency, TF over GST control); with ELK3 it was 1.01 fold enrichment (6-mer frequency, TF over GST control); in the experiment with ERF, 1.07 fold enrichment (6-mer frequency, TF over GST control); with ETV3L, 1.01 fold enrichment (6-mer frequency, TF over GST control); with ETS2 it was 1.01 fold enrichment (6-mer frequency, TF over GST control). In addition, in the experiment with ETV7, the binding signal is 1.04 fold enrichment (6-mer frequency, TF over GST control).
